Experimental data reported in the supplement of paper PMC3545927.
This is one part of the list. The true hit rate is not given.

Target: furin, P09958
Experiment: furin cleavage Z-score vs untreated control; higher = more cleavage, active = 3.5 or more, inactive = 1 or less, 8 variable residues between constant flanks
Method in brief: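 The cleavage Z-score was derived for purified furin acting on 8-mer peptides held on magnetic beads and fused to a cDNA oligonucleotide. Digests lasted 7.5, 15 or 30 min at 1:10 enzyme:substrate in 50 mM HEPES pH 7.5 with CaCl2 and NaCl. Sequencing counts of released DNA, log-transformed against furin-free reactions, were lowess-adjusted and scaled by median absolute deviation.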

furin, P09958, sequence (P09958 whole entry): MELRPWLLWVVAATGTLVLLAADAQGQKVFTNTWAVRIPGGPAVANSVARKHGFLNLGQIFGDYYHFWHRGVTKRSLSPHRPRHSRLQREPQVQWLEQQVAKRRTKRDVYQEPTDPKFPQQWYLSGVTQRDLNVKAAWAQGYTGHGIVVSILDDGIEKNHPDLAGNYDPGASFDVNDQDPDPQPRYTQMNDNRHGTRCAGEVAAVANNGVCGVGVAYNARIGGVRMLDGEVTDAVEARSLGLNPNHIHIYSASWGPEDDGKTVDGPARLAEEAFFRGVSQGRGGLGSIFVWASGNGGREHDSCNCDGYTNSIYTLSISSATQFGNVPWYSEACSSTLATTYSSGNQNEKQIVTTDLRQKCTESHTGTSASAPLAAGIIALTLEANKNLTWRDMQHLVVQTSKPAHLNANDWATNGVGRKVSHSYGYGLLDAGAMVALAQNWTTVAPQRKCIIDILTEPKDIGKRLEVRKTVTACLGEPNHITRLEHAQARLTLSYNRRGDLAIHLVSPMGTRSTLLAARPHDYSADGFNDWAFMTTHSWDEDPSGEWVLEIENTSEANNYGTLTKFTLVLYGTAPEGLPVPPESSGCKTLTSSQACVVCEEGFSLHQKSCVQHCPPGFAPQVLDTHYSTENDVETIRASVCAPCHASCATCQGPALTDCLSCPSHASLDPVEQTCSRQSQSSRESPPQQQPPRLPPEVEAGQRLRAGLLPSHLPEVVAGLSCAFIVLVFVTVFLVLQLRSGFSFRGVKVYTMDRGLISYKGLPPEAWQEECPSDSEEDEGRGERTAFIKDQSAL

Sequence | furin cleavage Z-score (7.5 min) | furin cleavage Z-score (15 min) | furin cleavage Z-score (30 min)
CASFLVFFCFAGNASASA [HC544] | -1.06 (inactive) | -0.337 (inactive) | -0.101 (inactive)
CAGTHGLVSFAGNASASA [HC541] | 1.37 | 0.474 (inactive) | 1.36
CARLKRQPCAAGNASASA [FS-3227] | 0.299 (inactive) | -0.962 (inactive) | -0.478 (inactive)
CARLKRVEDQAGNASASA [FS-1907] | -1.61 (inactive) | 0.449 (inactive) | -0.817 (inactive)
CARLKRQVTEAGNASASA [FS-2992] | 11.3 (active) | 12 (active) | 11.2 (active)
CARLKRALDFAGNASASA [FS-2219] | 6.13 (active) | 7.48 (active) | 7.29 (active)
CAVLATATPPAGNASASA [HC833] | -0.698 (inactive) | -1.92 (inactive) | -0.599 (inactive)
CARDARSVRDAGNASASA [FS-2328] | 2.71 | 4.77 (active) | 5.93 (active)
CAREDRAVRDAGNASASA [FS-2413] | -1.11 (inactive) | 0.317 (inactive) | -0.31 (inactive)
CARSVRFISNAGNASASA [FS-2821] | -2.17 (inactive) | -0.565 (inactive) | 1.32
CARSVRSTRDAGNASASA [FS-1075] | 9.44 (active) | 11 (active) | 9.05 (active)
CARDARMSDAAGNASASA [FS-2204] | -1.21 (inactive) | 0.407 (inactive) | 0.769 (inactive)
CACHLRRFRSAGNASASA [FS-581] | -0.297 (inactive) | -0.28 (inactive) | 0.354 (inactive)
CARGGRDAVIAGNASASA [HC594] | 0.336 (inactive) | 0.26 (inactive) | 0.331 (inactive)
CAFLWRSFRSAGNASASA [FS-327] | -0.934 (inactive) | -0.656 (inactive) | -0.629 (inactive)
CATNHRIFRSAGNASASA [FS-384] | 1.71 | 2.99 | 5.79 (active)
CARGGRIFRSAGNASASA [FS-1397] | 7.37 (active) | 8.25 (active) | 7.16 (active)
CAQMHRKFRSAGNASASA [FS-703] | 6.07 (active) | 8.69 (active) | 6.07 (active)
CAVVCCSMTYAGNASASA [HC2078] | -0.433 (inactive) | 0.0813 (inactive) | -0.381 (inactive)
CARNRRALRDAGNASASA [FS-3010] | 7.62 (active) | 8.24 (active) | 7.01 (active)
CARNRRHVTEAGNASASA [FS-3011] | 12.2 (active) | 12.5 (active) | 9.58 (active)
CARCDRDNTEAGNASASA [FS-2896] | -0.96 (inactive) | -0.486 (inactive) | -1.77 (inactive)

Sequence | furin cleavage Z-score (7.5 min) | furin cleavage Z-score (15 min) | furin cleavage Z-score (30 min)
CARNRRLVSDAGNASASA [FS-3012] | 0.716 (inactive) | 3.37 | 2.68
CAREDRGAYTAGNASASA [FS-2909] | -0.191 (inactive) | 0.288 (inactive) | -1.31 (inactive)
CARNRRGAITAGNASASA [FS-1912] | 5.06 (active) | 6.46 (active) | 7.54 (active)
CARNRRHHRDAGNASASA [FS-709] | 8.79 (active) | 10.1 (active) | 7.04 (active)
CACFDSTVTEAGNASASA [HC1482] | 0.967 (inactive) | -0.854 (inactive) | -1.23 (inactive)
CAFSYDTRCFAGNASASA [HC1479] | -0.0881 (inactive) | -0.998 (inactive) | 0.0108 (inactive)
CALDVVCCSMAGNASASA [HC2105] | -0.768 (inactive) | -1.48 (inactive) | -0.867 (inactive)
CARNRRVAEAAGNASASA [FS-2049] | 2.16 | 3.37 | 3.98 (active)
CARNRRHPRSAGNASASA [FS-560] | 11.3 (active) | 13.7 (active) | 8.58 (active)
CAVGRVVLSGAGNASASA [HC1002] | -0.201 (inactive) | 2.15 | -1.8 (inactive)
CARIPQAILDAGNASASA [HC330] | -0.397 (inactive) | 0.0404 (inactive) | 0.351 (inactive)
CARNRRSLSGAGNASASA [FS-2577] | 5.26 (active) | 5.66 (active) | 6.3 (active)
CARNRRTHEFAGNASASA [FS-2048] | -0.109 (inactive) | -0.137 (inactive) | 0.595 (inactive)
CARNRRSILDAGNASASA [FS-2733] | 6.77 (active) | 9.44 (active) | 8.76 (active)
CALMPQLPGIAGNASASA [HC1160] | 1.4 | 1.95 | 0.83 (inactive)
CAPDYNPPLVAGNASASA [HC1306] | 0.58 (inactive) | -1.42 (inactive) | -0.164 (inactive)
CADAEVVTSTAGNASASA [HC2283] | -0.438 (inactive) | 0.612 (inactive) | 0.657 (inactive)
CAGNPAIASLAGNASASA [HC1052] | -0.886 (inactive) | -0.0897 (inactive) | -0.877 (inactive)
CARPYCWHYPAGNASASA [HC402] | -0.0981 (inactive) | -0.342 (inactive) | -1.07 (inactive)
CAMEECSQILAGNASASA [HC1744] | 0.778 (inactive) | 0.663 (inactive) | 0.94 (inactive)
CALCTTPCSGAGNASASA [HC1945] | 0.463 (inactive) | -0.673 (inactive) | -0.438 (inactive)
